From PubChem BioAssay (EPA / NIEHS)
Records with an inconclusive call do not appear. Active and inactive are the calls of the source. How the source made its calls, unless noted: active means hit-call score of the fitted dose curve at least 0.9, where 1 is the maximum; inactive means score below 0.9.

What was measured:
[1] = biological target: Peroxisome proliferator-activated receptor gamma (Homo sapiens) (UniProt P37231); test: OT_PPARg_PPARgSRC1_0480: Odyssey Thera (OT) 8-hour Protein-Complementation Assay for Peroxisome Proliferator-activated Receptor Gamma / SRC-1 Co-activator (AID 2283387; active means hit-call score of the fitted dose curve at least 0.9, where 1 is the maximum;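 further: nuclear to cytoplasmic split Venus YFP fluorescence ratio reporting PPARg SRC-1 interaction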)
Summary of the method: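 Protein-fragment complementation of split Venus YFP reports PPARg/SRC-1 interaction in HEK293T (transfected 48 h before treatment), exposed 8 h. Readout: N/C fluorescence ratio at 488 nm from imaging, Draq5 for segmentation, positive fit relative to DMSO.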

[2] = biological target: Peroxisome proliferator-activated receptor gamma (Homo sapiens) (UniProt P37231); test: OT_PPARg_PPARgSRC1_1440: Odyssey Thera (OT) 24-hour Protein-Complementation Assay for Peroxisome Proliferator-activated Receptor Gamma/ SRC-1 Co-activator (AID 2283388; active means hit-call score of the fitted dose curve at least 0.9, where 1 is the maximum;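 further: nuclear to cytoplasmic ratio of reconstituted Venus YFP fluorescence in fixed imaged cells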)
Summary of the method: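 Readout is the 488 nm N/C fluorescence ratio from fixed, Draq5-stained HEK293T cells after 24 h compound exposure. Cells carried transiently transfected PPARg and SRC-1 fused to Venus fragments, transfected 48 h before treatment.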

[3] = read-out: Tumor necrosis factor receptor superfamily member 6 (Homo sapiens) (UniProt P25445); test: LTEA_HepaRG_FAS: Life Technologies and Expression Analysis (LTEA) Assay for Fas cell surface death receptor (FAS) using HepaRG (AID 2283447); conditions: mRNA level, 48 h; actives raise or lower the signal
Summary of the method: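 FAS transcript level was measured by TaqMan qRT-PCR against three housekeeping genes after 48 h chemical exposure. Cells were HepaRG, 0.5% DMSO vehicle, with a top concentration of 100 uM and half-log dilutions over eight points, in duplicate.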

[4] = read-out: Fatty acid synthase (Homo sapiens) (UniProt P49327); test: LTEA_HepaRG_FASN: Life Technologies and Expression Analysis (LTEA) Assay for Fatty Acid Synthase (FASN) using HepaRG (AID 2283448); conditions: mRNA level, 48 h; actives raise or lower the signal;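 on AC50: differentiated human HepaRG liver cells in serum-free induction medium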
Summary of the method: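 In human HepaRG cultures, 48 h chemical exposure (up to 100 uM, 0.5% DMSO) preceded TaqMan qRT-PCR of FASN.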

[5] = read-out: Cyclin D2 (CCND2), CCND2 (gene 894); test: LTEA_HepaRG_CCND2: Life Technologies and Expression Analysis (LTEA) Assay for Cyclin D2 (CCND2) using HepaRG (AID 2283449); conditions: mRNA level, 48 h; actives raise or lower the signal
Summary of the method: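 CCND2 transcript levels, quantified by qRT-PCR and normalised to three housekeeping genes, were fitted bidirectionally against 0.5% DMSO. HepaRG cultures were dosed 48 h in duplicate with an 8-point half-log series up to 100 uM.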

[6] = read-out: Cyclin Dependent Kinase Inhibitor 1A (CDKN1A), CDKN1A (gene 1026); test: LTEA_HepaRG_CDKN1A: Life Technologies and Expression Analysis (LTEA) Assay for Cyclin Dependent Kinase Inhibitor 1A (CDKN1A) using HepaRG (AID 2283450); conditions: mRNA level, 48 h; actives raise or lower the signal
Summary of the method: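 Expression quantified by Fluidigm qRT-PCR with ACTB, GAPDH and POLR2A normalization, fitted bidirectionally against 0.5% DMSO. Cells: HepaRG, plated 48 h then treated 48 h in serum-free induction medium, top concentration 100 uM with half-log dilutions.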

[7] = read-out: Cyclin D1 (CCND1), CCND1 (gene 595); test: LTEA_HepaRG_CCND1: Life Technologies and Expression Analysis (LTEA) Assay for Cyclin D1 (CCND1) using HepaRG (AID 2283451); conditions: mRNA level, 48 h; actives raise or lower the signal;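 on AC50: differentiated human HepaRG liver cells in serum-free induction medium; TaqMan qRT-PCR transcript level normalised to ACTB GAPDH and POLR2A housekeeping genes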
Summary of the method: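 Expression of CCND1 was quantified by qRT-PCR on Fluidigm arrays using ACTB, GAPDH and POLR2A as reference genes. HepaRG cultures, plated 48 h beforehand, were dosed for 48 h at up to 100 uM (half-log, 8 points) in 0.5% DMSO.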

[8] = read-out: catalase (CAT), CAT (gene 847); test: LTEA_HepaRG_CAT: Life Technologies and Expression Analysis (LTEA) Assay for catalase (CAT) using HepaRG (AID 2283452); conditions: mRNA level, 48 h; actives raise or lower the signal;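 on AC50: TaqMan qRT-PCR signal normalized to ACTB GAPDH and POLR2A housekeeping genes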
Summary of the method: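 Expression of CAT was quantified by TaqMan qRT-PCR with ACTB/GAPDH/POLR2A normalization after 48 h chemical exposure of HepaRG. Eight-point half-log series, top 100 uM, in 0.5% DMSO; gain or loss fitted against vehicle.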

[9] = read-out: flavin-containing dimethylaniline monooxygenases 3 (FMO3), FMO3 (gene 2328); test: LTEA_HepaRG_FMO3: Life Technologies and Expression Analysis (LTEA) Assay for flavin-containing dimethylaniline monooxygenases 3 (FMO3) using HepaRG (AID 2283453); conditions: mRNA level, 48 h; actives raise or lower the signal;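 on AC50: differentiated human HepaRG liver cells in serum-free induction medium; FMO3 transcript by TaqMan qRT-PCR normalized to ACTB GAPDH and POLR2A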
Summary of the method: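 Eight-point concentration-response in serum-free HepaRG cultures (top 100 uM, 0.5% DMSO, 48 h). Read-out: FMO3 mRNA level normalized to three endogenous control genes, fitted bidirectionally versus vehicle.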

[10] = read-out: Cytochrome P450 (CYP1A1), CYP1A1 (gene 1543); test: LTEA_HepaRG_CYP1A1: Life Technologies and Expression Analysis (LTEA) Assay for Cytochrome P450 (CYP1A1) using HepaRG (AID 2283454); conditions: mRNA level, 48 h; actives raise or lower the signal
Summary of the method: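 CYP1A1 transcript levels measured by Fluidigm qRT-PCR against three housekeeping genes, 48 h after chemical dosing of human HepaRG cells (highest concentration 100 uM, half-log steps, 0.5% DMSO vehicle). Gain or loss of signal fitted relative to DMSO.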

[11] = read-out: CFLAR gene, CFLAR (gene 8837); test: LTEA_HepaRG_CFLAR: Life Technologies and Expression Analysis (LTEA) Assay for CFLAR gene using HepaRG (AID 2283455); conditions: mRNA level, 48 h; actives raise or lower the signal
Summary of the method: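 Transcript level by qRT-PCR (normalized to ACTB, GAPDH and POLR2A) after 48 h chemical exposure of HepaRG cells, top concentration 100 uM with half-log steps, 0.5% DMSO vehicle, duplicates; fitted bidirectionally against DMSO baseline.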

[12] = CEETOX_H295R_OHPROG: CeeTox H295R High-throughput Steroidogenesis Assay for OH-Progesterone (OHPROG) (AID 2283435); conditions: actives raise or lower the signal;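 on AC50: 17alpha-hydroxyprogesterone secreted into medium measured by HPLC-MS/MS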
Summary of the method: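 Human adrenocortical H295R cells, passage 10 or lower, were treated with chemical for 48 h after forskolin priming, and hormone output in the medium was quantified by LC-MS/MS.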

[13] = CEETOX_H295R_ESTRADIOL: CeeTox H295R High-throughput Steroidogenesis Assay for Estradiol (AID 2283440); conditions: actives raise or lower the signal;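 further: estradiol secreted into medium quantified by LC-MS/MS after dansyl derivatisation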
Summary of the method: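 Estradiol in spent medium measured by LC-MS/MS after dansyl chloride derivatisation. Forskolin-primed (10 uM, 48 h) human adrenal H295R cells received test chemical 48 h at 0.1% DMSO; concentrations lowered until MTT viability >/=70%.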

[14] = CEETOX_H295R_ESTRONE: CeeTox H295R High-throughput Steroidogenesis Assay for Estrone (AID 2283441); conditions: actives raise or lower the signal;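 further: estrone secreted into medium measured by LC-MS/MS after dansyl derivatization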
Summary of the method: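 Forskolin-stimulated H295R cells are treated 48 h with chemical, and estrone in the medium is measured by LC-MS/MS. Activity is fitted in both directions relative to DMSO controls, with chemicals diluted until MTT viability reaches at least 70%.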

[15] = CEETOX_H295R_PROG: CeeTox H295R High-throughput Steroidogenesis Assay for Progesterone (PROG) (AID 2283442); conditions: actives raise or lower the signal;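 on AC50: human H295R adrenal cells primed with 10 µM forskolin before dosing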
Summary of the method: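 Progesterone secreted by human H295R cells was measured by LC-MS/MS following 48 h chemical exposure at 0.1% DMSO, preceded by 48 h forskolin (10 uM) stimulation. Same-well MTT viability; cytotoxic concentrations diluted 10- or 100-fold and retested.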

[16] = CEETOX_H295R_ANDR: CeeTox H295R High-throughput Steroidogenesis Assay for Androstenedione (ANDR) (AID 2283436); conditions: actives raise or lower the signal
Summary of the method: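 Medium from 48 h chemical-treated H295R adrenal cells was extracted with MTBE and androstenedione measured by LC-MS/MS. Activity was fit in both directions relative to DMSO. Cytotoxic concentrations were re-tested after dilution until MTT viability reached ≥70%.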

[17] = read-out: Forkhead box O1 (FOXO1), FOXO1 (gene 2308); test: LTEA_HepaRG_FOXO1: Life Technologies and Expression Analysis (LTEA) Assay for Forkhead box O1 (FOXO1) using HepaRG (AID 2283456); conditions: mRNA level, 48 h; actives raise or lower the signal
Summary of the method: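 FOXO1 transcript quantified by qRT-PCR after 48 h chemical exposure (top 100 uM, half-log steps, 0.5% DMSO) of HepaRG cells, housekeeping-normalized (ACTB/GAPDH/POLR2A). Changes fitted in both directions relative to vehicle.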

[18] = CEETOX_H295R_CORTIC: CeeTox H295R High-throughput Steroidogenesis Assay for Corticosterone (CORTIC) (AID 2283437); conditions: actives raise or lower the signal
Summary of the method: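 Medium corticosterone was quantified by tandem mass spectrometry following 48 hours of chemical exposure (0.1% DMSO) in human H295R cells previously stimulated 48 hours with 10 uM forskolin. Viability checked by MTT; chemicals diluted and retested when viability fell below 70%.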

[19] = CEETOX_H295R_CORTISOL: CeeTox H295R High-throughput Steroidogenesis Assay for Cortisol (AID 2283438); conditions: actives raise or lower the signal;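 further: cortisol secreted into medium quantified by LC-MS/MS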
Summary of the method: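 Steroidogenesis in H295R, per modified OECD 456: 48 h forskolin (10 uM), then 48 h exposure, 0.1% DMSO. Cortisol by extraction and tandem MS; viability by MTT (570/650 nm); cytotoxic chemicals diluted and re-tested.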

[20] = CEETOX_H295R_DOC: CeeTox H295R High-throughput Steroidogenesis Assay for DOC (AID 2283439); conditions: actives raise or lower the signal
Summary of the method: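 H295R, fsk 10 uM ×48 h pre, cmpd ×48 h (0.1% DMSO). Media → MTBE extr. → LC-MS/MS, DOC. Bidirectional fit vs DMSO; MTT viability same wells, re-test diluted if <70%.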

Measured: AC50

Sequence of Fatty acid synthase (Homo sapiens) (P49327 whole entry, looked up): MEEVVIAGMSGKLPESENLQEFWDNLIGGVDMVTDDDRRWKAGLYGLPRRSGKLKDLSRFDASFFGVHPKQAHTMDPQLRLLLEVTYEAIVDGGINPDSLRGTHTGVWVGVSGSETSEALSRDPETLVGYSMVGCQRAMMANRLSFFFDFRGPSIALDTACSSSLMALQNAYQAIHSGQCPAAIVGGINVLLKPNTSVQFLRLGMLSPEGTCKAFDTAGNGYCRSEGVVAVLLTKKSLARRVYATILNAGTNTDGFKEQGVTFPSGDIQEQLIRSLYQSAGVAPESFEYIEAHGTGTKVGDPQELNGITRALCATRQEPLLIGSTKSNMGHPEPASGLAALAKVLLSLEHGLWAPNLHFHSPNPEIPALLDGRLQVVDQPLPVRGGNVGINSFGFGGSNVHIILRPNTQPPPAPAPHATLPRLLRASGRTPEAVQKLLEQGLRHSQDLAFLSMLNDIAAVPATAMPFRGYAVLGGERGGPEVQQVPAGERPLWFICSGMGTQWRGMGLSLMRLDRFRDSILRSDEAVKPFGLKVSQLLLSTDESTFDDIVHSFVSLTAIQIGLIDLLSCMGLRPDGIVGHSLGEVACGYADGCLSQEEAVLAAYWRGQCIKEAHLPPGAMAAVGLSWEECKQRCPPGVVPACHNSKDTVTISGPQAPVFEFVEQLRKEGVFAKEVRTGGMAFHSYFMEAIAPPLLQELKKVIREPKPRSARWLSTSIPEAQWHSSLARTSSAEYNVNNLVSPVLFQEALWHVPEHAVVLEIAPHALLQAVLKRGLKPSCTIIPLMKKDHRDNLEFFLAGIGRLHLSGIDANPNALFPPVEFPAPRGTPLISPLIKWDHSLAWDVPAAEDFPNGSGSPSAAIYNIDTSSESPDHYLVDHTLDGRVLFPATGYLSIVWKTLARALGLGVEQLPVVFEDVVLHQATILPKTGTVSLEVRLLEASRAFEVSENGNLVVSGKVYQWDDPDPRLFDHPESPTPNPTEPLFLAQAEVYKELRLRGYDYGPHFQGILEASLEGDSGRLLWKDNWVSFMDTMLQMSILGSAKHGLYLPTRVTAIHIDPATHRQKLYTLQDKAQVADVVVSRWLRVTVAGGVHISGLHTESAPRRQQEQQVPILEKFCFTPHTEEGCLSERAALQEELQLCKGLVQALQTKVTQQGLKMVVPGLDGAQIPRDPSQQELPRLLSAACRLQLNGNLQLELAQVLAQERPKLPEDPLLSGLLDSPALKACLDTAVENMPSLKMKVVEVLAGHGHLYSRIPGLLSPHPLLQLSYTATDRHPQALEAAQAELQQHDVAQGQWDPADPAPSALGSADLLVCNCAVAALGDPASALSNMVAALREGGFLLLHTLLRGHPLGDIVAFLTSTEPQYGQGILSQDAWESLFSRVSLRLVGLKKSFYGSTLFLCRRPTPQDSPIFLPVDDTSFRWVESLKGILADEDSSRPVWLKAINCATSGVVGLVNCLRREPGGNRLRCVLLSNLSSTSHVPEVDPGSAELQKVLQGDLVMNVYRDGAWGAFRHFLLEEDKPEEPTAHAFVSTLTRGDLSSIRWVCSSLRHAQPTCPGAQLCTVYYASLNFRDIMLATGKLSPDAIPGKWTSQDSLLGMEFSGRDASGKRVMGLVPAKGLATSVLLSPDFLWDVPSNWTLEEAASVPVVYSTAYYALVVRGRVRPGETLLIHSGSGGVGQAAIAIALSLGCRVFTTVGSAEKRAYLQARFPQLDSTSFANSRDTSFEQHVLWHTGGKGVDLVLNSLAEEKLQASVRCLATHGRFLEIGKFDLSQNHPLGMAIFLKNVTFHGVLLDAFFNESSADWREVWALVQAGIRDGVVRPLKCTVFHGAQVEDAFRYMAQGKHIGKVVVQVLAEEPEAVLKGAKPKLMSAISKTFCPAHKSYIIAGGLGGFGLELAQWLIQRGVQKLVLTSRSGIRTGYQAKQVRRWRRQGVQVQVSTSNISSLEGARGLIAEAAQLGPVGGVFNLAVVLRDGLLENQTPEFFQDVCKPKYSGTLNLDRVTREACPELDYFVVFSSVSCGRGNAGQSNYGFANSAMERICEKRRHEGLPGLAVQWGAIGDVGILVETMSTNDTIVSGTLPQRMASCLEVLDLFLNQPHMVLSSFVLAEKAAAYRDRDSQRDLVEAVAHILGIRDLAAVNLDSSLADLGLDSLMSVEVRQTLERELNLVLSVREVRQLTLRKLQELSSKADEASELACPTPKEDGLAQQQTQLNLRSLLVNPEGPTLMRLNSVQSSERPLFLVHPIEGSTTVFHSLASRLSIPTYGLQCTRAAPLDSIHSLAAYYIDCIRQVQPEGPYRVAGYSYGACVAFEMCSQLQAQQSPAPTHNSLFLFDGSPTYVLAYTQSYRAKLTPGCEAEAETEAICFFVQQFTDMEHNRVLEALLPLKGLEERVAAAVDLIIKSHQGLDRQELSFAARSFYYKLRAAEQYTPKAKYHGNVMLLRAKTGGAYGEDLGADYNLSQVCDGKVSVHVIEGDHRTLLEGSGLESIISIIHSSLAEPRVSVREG
Sequence of Peroxisome proliferator-activated receptor gamma (Homo sapiens) (P37231 whole entry, looked up, the tested form may be a part): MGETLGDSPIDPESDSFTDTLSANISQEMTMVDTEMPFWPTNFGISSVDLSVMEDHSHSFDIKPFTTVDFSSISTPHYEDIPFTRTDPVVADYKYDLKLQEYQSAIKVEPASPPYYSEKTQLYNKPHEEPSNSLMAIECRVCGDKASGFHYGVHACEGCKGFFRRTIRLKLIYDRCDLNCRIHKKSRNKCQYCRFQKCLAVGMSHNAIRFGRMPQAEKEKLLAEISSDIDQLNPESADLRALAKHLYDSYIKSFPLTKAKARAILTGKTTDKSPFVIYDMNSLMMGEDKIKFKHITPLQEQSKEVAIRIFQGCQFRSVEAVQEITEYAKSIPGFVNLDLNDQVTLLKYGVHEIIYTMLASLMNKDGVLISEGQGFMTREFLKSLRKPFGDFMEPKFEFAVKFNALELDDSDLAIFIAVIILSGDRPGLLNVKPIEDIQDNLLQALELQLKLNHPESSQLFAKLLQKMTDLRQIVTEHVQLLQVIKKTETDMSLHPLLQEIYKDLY

Nn1cnnc1
active: [10] 50 µM
inactive: [1] | [2] | [3] | [4] | [5] | [6] | [7] | [8] | [9] | [11]

OCC(O)CO
inactive: [1] | [2]

N#Cc1ccc(N(CC(N)=O)CC(F)(F)F)cc1C(F)(F)F
active: [10] 50 µM
not listed: [16] | [17] | [18] | [19] | [20]
inactive: all other assays above

CCNc1nc(NC(C)C)nc(SC)n1
active: [9] 50 µM | [10] 19.8 µM
inactive: [1] | [2] | [12] | [16] | [15] | [3] | [6] | [7] | [8] | [11]

C[C@]12CCC(=O)C=C1CC[C@@H]1[C@@H]2CC[C@]2(C)C(=O)CC[C@@H]12
active: [12] 0.535 µM | [15] 0.271 µM | [4] 82.7 µM
not listed: [5] | [16] | [18] | [19] | [20]
inactive: all other assays above

ClC1=C(Cl)[C@]2(Cl)[C@@H]3[C@@H]4C[C@@H]([C@H]5O[C@@H]45)[C@@H]3[C@@]1(Cl)C2(Cl)Cl
active: [10] 28.3 µM
inactive: [1] | [2] | [3] | [4] | [5] | [6] | [7] | [8] | [9] | [11]

C[C@]12CCC(=O)C=C1CC[C@@H]1[C@@H]2CC[C@@]2(C)[C@H]1CC[C@]2(C)O
active: [12] 0.807 µM | [19] 7.76 µM | [4] 66.1 µM | [6] 79.9 µM | [9] 66 µM
not listed: [13] | [14] | [16] | [17]
inactive: all other assays above

NS(=O)(=O)C(F)(F)C(F)(F)C(F)(F)C(F)(F)C(F)(F)C(F)(F)C(F)(F)C(F)(F)F
active: [4] 12.9 µM | [6] 1.8 µM | [7] 50 µM | [8] 9.12 µM | [9] 11.8 µM | [10] 13.8 µM | [11] 7.67 µM
not listed: [17]
inactive: all other assays above
